Test results from PubChem BioAssay (NCI).
Compounds without any hit were thinned out: in the full panel of roughly 83,000, 20% have a hit.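 Step 1: grow cells in 96-well plates. Step 2: add test compound at a single concentration. Step 3: incubate 48 h. Step 4: record percent growth.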 A number with no mark means an inactive call. The source made the active and inactive calls. The calls were made as follows: active = growth percent below 10; inactive = the rest.

Experiments:
Test in all cases: NCI-60 one-dose screen, 48 h (100 = growth as untreated, 0 = no growth, -100 = all killed)
Settings in all cases: 10 µM unless noted
[1] = tested on: HCT-15 colon
[2] = tested on: HT29 colon
[3] = tested on: SNB-75 CNS
[4] = tested on: SNB-19 CNS
[5] = tested on: U251 CNS
[6] = tested on: PC-3 prostate
[7] = tested on: SK-MEL-5 melanoma
[8] = tested on: UACC-62 melanoma
[9] = tested on: LOX IMVI melanoma
[10] = tested on: SK-MEL-28 melanoma
[11] = tested on: SK-MEL-2 melanoma
[12] = tested on: EKVX NSCLC
[13] = tested on: SN12C renal
[14] = tested on: UO-31 renal
[15] = tested on: TK-10 renal
[16] = tested on: ACHN renal
[17] = tested on: CAKI-1 renal
[18] = tested on: A498 renal
[19] = tested on: CCRF-CEM leukemia
[20] = tested on: MOLT-4 leukemia

SMILES	growth [1]	growth [2]	growth [3]	growth [4]	growth [5]	growth [6]	growth [7]	growth [8]	growth [9]	growth [10]	growth [11]	growth [12]	growth [13]	growth [14]	growth [15]	growth [16]	growth [17]	growth [18]	growth [19]	growth [20]
O=c1c2cccc3c(N4CCCC4)ccc(c32)c2nc3ccccc3n12	78.6%	77.8%	73%	76%	64.7%	67.9%	64.5%	62.6%	51.7%	90.9%	113%	75.9%	64.8%	56.2%	87.6%	52.3%	51.3%	38%	53.7%	2.57% (active)
Cc1c(-c2ccc(O)cc2)n(Cc2ccc(OCCN3CCCCCC3)cc2)c2ccc(O)cc12	20.5%	59.4%	43.4%	88.1%	56.4%	76.8%	57.2%	98.3%	39.4%	92.6%	106%	75.2%	81%	52.6%	78%	91.9%	50.6%	53.7%	57.5%	–
C=C(C)[C@@H]1CCC[C@]2(COS(=O)(=O)c3ccc(C)cc3)CC[C@]3(C)[C@@H](CC[C@@H]4[C@@]5(C)CCCNC(C)(C)[C@@H]5CC[C@]43C)[C@@H]12	-61.5% (active)	-50.8% (active)	81.6%	39%	-82.1% (active)	10.5%	92.1%	87.7%	-86.5% (active)	68.3%	83.1%	9.77% (active)	-94.4% (active)	61%	43.2%	44.6%	-68.3% (active)	81.3%	1.15% (active)	–
COCCNC(=O)Nc1ccc2nc(-c3cccs3)c(-c3cccs3)nc2c1	90.9%	87.8%	81.6%	95.5%	96.7%	79.2%	89.5%	85.1%	82.8%	96.7%	101%	87.9%	94.7%	74.4%	104%	89.3%	89.8%	33.7%	96.8%	–
O=C(O)c1cn(C2CC2)c2cc(N3CCN(C(=O)N(c4ccccc4)c4nc(-c5ccccc5)cs4)CC3)c(F)cc2c1=O	6.28% (active)	4.23% (active)	-9.1% (active)	15.7%	12.6%	8.6% (active)	-61.3% (active)	-4% (active)	-23.6% (active)	36.1%	-18.3% (active)	16.9%	1.06% (active)	5.23% (active)	38.3%	-79.1% (active)	6.68% (active)	3.2% (active)	10.9%	–
CC(C)(Sc1cc(C(C)(C)C)c(O)c(C(C)(C)C)c1)Sc1cc(C(C)(C)C)c(OC(=O)CCCC(=O)O)c(C(C)(C)C)c1	27.8%	40.8%	112%	57.1%	47.1%	33.9%	54.1%	26.1%	59%	70.6%	76%	53.5%	41.4%	38%	74.2%	47%	59%	60.2%	43.5%	–
C#Cc1c2c(c(OC)c3c1OCO3)[C@H]([C@H]1OC(=O)c3c1ccc(OC)c3OC)N(C)CC2	60.7%	60.7%	85.8%	92.7%	87.9%	76.5%	93.4%	75.6%	79.7%	95.1%	67.7%	89.8%	100%	87.2%	76.1%	93.6%	86.3%	72.6%	80.7%	77.3%
CC(=O)c1c(C)nc2ccccc2c1/C=C/c1ccc(F)cc1	84.8%	90.7%	82.4%	93%	86.7%	79.1%	69.5%	74.9%	81.4%	114%	93.3%	75.5%	93.3%	67.6%	91.8%	85.4%	75.7%	84.6%	82%	–
O=c1[nH]c(Cc2nc3ccccc3s2)nc2cc(Br)ccc12	61.7%	43.7%	82.1%	82.2%	81.9%	60.9%	80.6%	2.81% (active)	27.8%	55.1%	57.5%	87.5%	81.3%	37.3%	94.3%	35.9%	58.7%	95.7%	56.2%	–
CCOC(=O)c1c(NC(=O)c2cccc(C(F)(F)F)c2)sc2c(CN(C)C)c(O)ccc12	10.6%	13.5%	83%	88.4%	16.5%	60.3%	93.6%	102%	16.5%	17%	108%	98.8%	90%	48.9%	113%	45.5%	71.1%	82%	9.93% (active)	43.4%
c1ccc([P+](c2ccccc2)(c2ccccc2)c2ccc3c4ccc([P+](c5ccccc5)(c5ccccc5)c5ccccc5)c5cccc(c6cccc2c63)c54)cc1	66.2%	8.41% (active)	13.5%	12.5%	14%	17.7%	-57.6% (active)	15%	3.08% (active)	4.81% (active)	18.6%	12.8%	10.5%	39.4%	52.2%	41.3%	40.3%	-11.3% (active)	26.5%	–
COc1cc(-c2nc3sccn3c2-c2ccnc(NCCNS(=O)(=O)c3ccccc3)n2)ccc1F	52.1%	24.6%	59.4%	67.6%	61%	30.9%	19%	25.8%	41.4%	63.7%	54.2%	61.5%	46.4%	16.1%	57%	41.1%	26.9%	48.9%	30.9%	–
Cc1cc(=O)oc2cc(OCc3nn4c(Nc5nc6ccccc6s5)c(-c5ccccc5)nc4s3)ccc12	91.3%	102%	84.4%	74.7%	96.7%	87%	99.2%	84.4%	95.8%	102%	108%	88.4%	91.4%	83.6%	128%	100%	79.5%	91.1%	40.7%	–
Cn1c(I)c(C#CCO[Si](C)(C)C(C)(C)C)c(=O)[nH]c1=O	91%	113%	99.9%	104%	109%	96.5%	103%	101%	99.9%	30.7%	69.2%	105%	114%	25.3%	92.7%	99.7%	103%	94.5%	5.42% (active)	-22.9% (active)
OCCn1cc(-c2nc(-c3c[nH]c4ncccc34)cs2)c2ccccc21	55.9%	95%	55.2%	88.1%	78.9%	61.8%	77.5%	69.9%	77.7%	104%	98.6%	32%	80%	37.8%	82.5%	69.3%	73.7%	34.7%	84.8%	–
Cc1ccc2c(c1)=C/C(=C\c1cc(-c3ccccc3)oc1O)C(=O)N=2	97.6%	108%	93.5%	107%	109%	96.3%	105%	101%	94.4%	104%	114%	92.6%	106%	100%	97.6%	105%	91.1%	96.6%	100%	–
